The record followed here is PubChem BioAssay (EPA / NIEHS).

Results filed as inconclusive are left out. The source made the active and inactive calls. The calls were made as follows: active = hit-call score of the fitted dose curve at least 0.9, where 1 is the maximum; inconclusive = response in the unintended direction; inactive = score below 0.9.

Sequence of human Retinoic Acid Receptor gamma (RARg), RARG (gene 5916) (P13631 whole entry, looked up, the tested form may be a part): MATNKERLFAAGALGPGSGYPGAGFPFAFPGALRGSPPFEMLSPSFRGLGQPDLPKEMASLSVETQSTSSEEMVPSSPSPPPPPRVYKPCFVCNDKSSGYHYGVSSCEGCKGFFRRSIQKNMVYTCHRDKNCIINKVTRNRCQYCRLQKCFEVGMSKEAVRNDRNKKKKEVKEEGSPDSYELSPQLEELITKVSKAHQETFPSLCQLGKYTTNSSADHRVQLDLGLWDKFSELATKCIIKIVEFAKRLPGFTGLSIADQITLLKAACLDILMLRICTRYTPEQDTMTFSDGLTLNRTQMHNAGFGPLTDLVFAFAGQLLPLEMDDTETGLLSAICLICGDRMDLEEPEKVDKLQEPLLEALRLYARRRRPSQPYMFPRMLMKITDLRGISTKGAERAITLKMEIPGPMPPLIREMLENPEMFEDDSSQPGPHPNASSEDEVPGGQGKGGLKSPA
Sequence of Nuclear receptor subfamily 1 group I member 2 (Homo sapiens) (O75469 whole entry, looked up, the tested form may be a part): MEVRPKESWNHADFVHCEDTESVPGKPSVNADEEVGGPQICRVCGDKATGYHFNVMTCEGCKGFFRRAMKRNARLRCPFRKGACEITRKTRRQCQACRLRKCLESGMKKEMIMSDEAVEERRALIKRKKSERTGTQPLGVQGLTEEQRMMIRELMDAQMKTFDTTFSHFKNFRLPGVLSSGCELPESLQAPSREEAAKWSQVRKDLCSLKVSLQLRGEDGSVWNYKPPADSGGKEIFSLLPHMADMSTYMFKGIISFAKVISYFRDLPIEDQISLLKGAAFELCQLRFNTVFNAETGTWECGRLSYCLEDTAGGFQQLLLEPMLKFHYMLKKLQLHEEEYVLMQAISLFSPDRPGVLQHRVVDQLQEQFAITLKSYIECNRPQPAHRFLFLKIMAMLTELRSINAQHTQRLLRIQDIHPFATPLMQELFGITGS

One experiment deals with Nuclear receptor subfamily 1 group I member 2 (Homo sapiens) (UniProt O75469). Description: ATG_PXR_TRANS: Attagene TRANS-FACTORIAL HepG2 Assay for human Pregnane X Receptor (PXR) (AID 2283008). The method in brief:
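HepG2 cells transiently transfected with GAL4-UAS reporter units and PXR-Gal4 chimera, exposed 24 h. Reporter mRNA quantified by RT-PCR, fluorescent labelling, HpaI digestion and capillary electrophoresis; gain of signal vs DMSO.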
Turning to `O=C(O)c1cc(Cl)cc([N+](=O)[O-])c1Cl`, the molecule was classed as inactive.

Take `CCCCCCCCCCOC(C)=O`: the result was inactive.

As usually defined, the AC50 is the concentration giving half of the maximal activity seen. Take `Cc1ccc2c(c1)C(=O)c1ccccc1C2=O`: the AC50 is 6.18 µM (active).

On to `CCC(C)OC(=O)c1ccc(O)cc1` (centres undefined), for which the half-maximal activity concentration (AC50) is 14.8 µM (active).

For the molecule `CCN(CCO)c1cccc(C)c1`, the half-maximal activity concentration (AC50) was 27 µM (active).

For the molecule `Nc1ccc(N=Nc2ccccc2)c(N)n1`, the call was inactive.

As to `CC(C)(C)c1ccc(OC(=O)c2ccccc2O)cc1`, the result was inactive.

Take `CC(=O)OCCC1CCCCC1`: the call was inactive.

For `O=C(O)c1ccccc1Nc1cccc(C(F)(F)F)c1`, the result was inactive.

As to `O=C(Nc1cccc(C(F)(F)F)c1)c1cc(Br)cc(Br)c1O`, the AC50 is 1.07 µM (active).

For `COc1cc(C)ccc1C(C)C`, the result was inactive.

For the molecule `CCCCCCCCCCc1ccccc1`, the molecule was called inactive.

`FC(F)(F)C(=NOCC1OCCO1)c1ccc(Cl)cc1`: the outcome was inactive.

With `O=C(Oc1ccccc1)c1ccc2ccccc2c1O`, the AC50 is 16.9 µM (active).

`O=C1c2ccccc2C(=O)C1c1nc2ccccc2c(Br)c1O`: the call was inactive.

With `O=c1[nH]nc(-c2ccc([N+](=O)[O-])o2)o1`, the outcome was inactive.

Regarding `CC=CCO`, the molecule was classed as inactive.

Consider `CC(C)=CCC[C@H](C)CCO`, for which the outcome was inactive.

`Cc1cc(C)c(C(=O)O)c(C)c1`: the molecule was classed as inactive.

On to `CCCCCCCC(C)=O`, for which the molecule was classed as inactive.

On to `c1ccc(CCCc2ccncc2)cc1`, for which the molecule was classed as inactive.

Regarding `CC=C1CC2C=CC1C2` (centres undefined), the AC50 is 7.51 µM (active).

In the case of `Cc1cc(O)c(Cl)c(C)c1Cl`, the concentration at half-maximal activity (AC50) is 26.4 µM (active).

In the case of `C=CC(=O)OCCC(=O)O`, the result was inactive.

With `OC1CCCCCCCCCCC1`, the concentration at half-maximal activity (AC50) is 8.87 µM (active).

`CCOCC(=O)O`: the result was inactive.

Turning to `CC(=O)NS(=O)(=O)c1ccc(N)cc1`, the molecule was called inactive.

Turning to `CCCOCCOCCOCCO`, the molecule was called inactive.

Regarding `C=C1C2CCC(C2)C1(C)C` (centres undefined), the AC50 was 18.9 µM (active).

`C=CC(C)(CCC=C(C)C)OC(=O)C(C)C` (centres undefined): the AC50 was 27.4 µM (active).

For the molecule `CCCCCCCCCCCCCOP(=O)(O)O`, the molecule was called inactive.

Consider `CC(=O)C=CC1C(C)=CCC(C)C1(C)C` (centres undefined), for which the AC50 is 1.42 µM (active).

Consider `NCCCN1CCN(CCCN)CC1`, for which the outcome was inactive.

The next experiment has as its target human Retinoic Acid Receptor gamma (RARg), RARG (gene 5916) (UniProt P13631). Description: ATG_RARg_TRANS: Attagene TRANS-FACTORIAL HepG2 Assay for human Retinoic Acid Receptor gamma (RARg) (AID 2283009). The essentials:
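HepG2, RARg-GAL4 TRANS system, 24 h exposure; reporter mRNA by RT-PCR + CE fluorescence; increase over DMSO.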
With `Cc1ccc2c(c1)C(=O)c1ccccc1C2=O`, the molecule was called inactive.

For `CCC(C)OC(=O)c1ccc(O)cc1` (centres undefined), the call was inactive.

Regarding `CCN(CCO)c1cccc(C)c1`, the molecule was classed as inactive.

For `Nc1ccc(N=Nc2ccccc2)c(N)n1`, the outcome was inactive.

For the molecule `COC(=O)/C=C\C(=O)O`, the molecule was called inactive.

`O=C(O)c1ccccc1Nc1cccc(C(F)(F)F)c1`: the call was inactive.

`O=C(Nc1cccc(C(F)(F)F)c1)c1cc(Br)cc(Br)c1O`: the outcome was inactive.

For the molecule `COc1cc(C)ccc1C(C)C`, the molecule was classed as inactive.

As for `CC=CCO`, the result was inactive.

As for `CCCCCCCC(C)=O`, the call was inactive.

For `OC1CCCCCCCCCCC1`, the result was inactive.

Turning to `CC(=O)NS(=O)(=O)c1ccc(N)cc1`, the molecule was classed as inactive.

With `C=C1C2CCC(C2)C1(C)C` (centres undefined), the outcome was inactive.

As to `C=CC(C)(CCC=C(C)C)OC(=O)C(C)C` (centres undefined), the outcome was inactive.

As for `CCCCCCCCCCCCCOP(=O)(O)O`, the molecule was classed as inactive.

As to `NCCCN1CCN(CCCN)CC1`, the call was inactive.
